The source of these data is PubChem BioAssay.

The nature of test [1]: viability loss in pontine glioma line – cell-based, SU-DIPG-XXV, MIPE5.0, CellTiter-Glo, qHTS, dose response (AID 1347065; cut-off not given, nearly all actives have AC50 up to about 26 µM;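 also: cells exposed to compound for 48 hours before ATP readout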). The note with it: CellTiter-Glo ATP luminescence. (In general: ATP-based viability assays read luminescence as a measure of living cells.)
A short description of test [2]: JHH-DIPG-1 glioma cell viability, MIPE5.0 library, CellTiter-Glo luminescence, qHTS (AID 1347067; cut-off not given, nearly all actives have AC50 up to about 26 µM;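 also: cells exposed to compound for 48 hours before readout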). As to conditions: JHH-DIPG-1 glioma viability, CellTiter-Glo ATP luminescence.
The nature of test [3]: growth inhibition of DIPG cells – cell-based, MIPE5.0 library, qHTS (AID 1347068; cut-off not given, nearly all actives have IC50 up to about 30 µM;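 as to IC50: cells exposed to compound for 48 hours before viability readout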). As to conditions: SU-DIPG-XXV viability. For orientation: In qHTS, concentration-response curves come from the screen itself.
Test [4] is described as follows: growth inhibition, single agent or in combination, cell-based, chromothripsis tumors, cisplatin or BGB combos (AID 1671449).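 Also: cells exposed for 96 hours; 0% = vehicle DMSO and 100% = killing by high DMSO.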 The note with it: LFS_MB_P medulloblastoma cells.
Test [5] is described as follows: growth inhibition, single agent and combos, cell-based, chromothripsis tumors, cisplatin or BGB combos (AID 1671450).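 Also: cells exposed to compound for four days; 0% = vehicle DMSO and 100% = cell killing by high DMSO.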 The note with it: HDN33 neuroblastoma cells, stronger effect = higher value.
A short description of test [6]: growth inhibition, single agents and combos, ICB984, cell-based, cisplatin or BGB combos, synergistic combos for chromothripsis tumors (AID 1671451; call rule not given here;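 also: cells exposed for 96 hours before readout; 0% = vehicle DMSO and 100% = killing by high DMSO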). The note with it: ICB984 medulloblastoma cells, drug combinations, stronger effect = higher value.
The nature of test [7]: growth inhibition, single agents and combos, LFS_MB_1R, cell-based, cisplatin or BGB combos, synergistic combos for chromothripsis tumors (AID 1671452).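 Also: cells exposed for 96 hours before readout.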 The note with it: LFS_MB_1R medulloblastoma cells, stronger effect = higher value.
A short description of test [8]: growth inhibition, single agents and combos, HTB85, cell-based, BGB or cisplatin IC20 combos, synergistic combos for chromothripsis tumors (AID 1671453).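 Also: cells exposed for 96 hours before readout; 0% = vehicle DMSO and 100% = high DMSO killing control.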 The note with it: HTB85 osteosarcoma cells, drug combinations, stronger effect = higher value.
A short description of test [9]: growth inhibition, single agents and combos, CRL2098, cell-based, BGB or cisplatin IC20 combos, synergistic combos for chromothripsis tumors (AID 1671454).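 Also: cells exposed for 96 h before readout; 0% = vehicle DMSO and 100% = killing by high DMSO.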 The note with it: CRL2098 osteosarcoma cells, drug combinations, stronger effect = higher value.
Test [10] in a line: growth inhibition, single agents and combos, HD-MB03, cell-based, BGB or cisplatin IC20 combos, synergistic combos for chromothripsis tumors (AID 1671455; in the data active = inhibition above about 83%;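 also: 0% = vehicle DMSO and 100% = high DMSO as cytotoxic control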). The note with it: HD-MB03 medulloblastoma cells, stronger effect = higher value.
Test [11] is described as follows: growth inhibition, single agents and combos, UWB1.289, cell-based, BGB or cisplatin combos, synergistic combos for chromothripsis tumors (AID 1671456).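 Also: cells exposed to compound for four days; 0% = vehicle DMSO and 100% = killing by high DMSO.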 As to conditions: UWB1.289 ovarian carcinoma cells, stronger effect = higher value.
Test [12] in a line: growth inhibition, single agents and combos, LFS_MB_2R, cell-based, cisplatin combos, synergistic combos for chromothripsis tumors (AID 1671457).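 Also: cells exposed to compound for four days before readout.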 The note with it: LFS_MB_2R medulloblastoma cells, stronger effect = higher value.
Test [13] is described as follows: growth inhibition, MDA-MB-436, cell-based, BGB or cisplatin combos, synergistic combos for chromothripsis tumors (AID 1671458; call rule not given here;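 also: cells exposed for 96 hours; 0% = vehicle DMSO and 100% = killing by high DMSO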). As to conditions: MDA-MB-436 breast carcinoma growth inhibition, drug combinations, stronger effect = higher value.
A short description of test [14]: UWB1.289_BRCA1 ovarian cancer growth, cell-based, BGB or cisplatin combinations (AID 1671459). The note with it: UWB1.289 BRCA1 ovarian carcinoma, drug combinations, stronger effect = higher value.
Test [15] is described as follows: drug combination toxicity in non-malignant astrocytes – cell-based, BGB or cisplatin IC20 combos, cytotoxicity control for chromothriptic childhood tumor combination screen (AID 1671460).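 Also: cells exposed to compounds for 96 hours before viability readout; 0% = vehicle and 100% = killing control.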 As to conditions: Human astrocytes, viability inhibition, drug combinations, at 0.5 µM, stronger effect = higher value.
The nature of test [16]: BT084 cell growth, single and combined drugs, ICGC_MB145, cisplatin and BGB IC40 combos (AID 1671461).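 Also: cells exposed to drugs for 96 hours; 0% = vehicle DMSO and 100% = high DMSO full killing control.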 As to conditions: BT084 medulloblastoma cells, drug combinations, stronger effect = higher value.
Test [17] can be described thus: RCMB18 cell growth, single agent and combined, cisplatin and BGB IC40 combos (AID 1671462).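 Also: cells exposed to compound for four days.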 As to conditions: RCMB18 medulloblastoma cells, stronger effect = higher value.
A short description of test [18]: CRL1545 cell growth, single agent and combined, cisplatin and BGB IC20 combos (AID 1671464).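 Also: cells exposed to compound for 96 hours before readout; 0% = vehicle DMSO and 100% = high DMSO killing control.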 As to conditions: CRL1545 osteosarcoma cells, stronger effect = higher value.
[19] abbreviates: measured here: combination with BGB IC40, at 0.05 µM.
The mark [20] stands for this setting: measured here: with BGB IC20 combination, at 0.5 µM.
Where [21] appears, read: measured here: with cisplatin IC20 combination, at 0.5 µM.
[22] abbreviates: measured here: combination with cisplatin, at 0.5 µM.
[23] abbreviates: measured here: combination with cisplatin, at 5 µM.

Values joined by “and” are separate entries in the source; they are usually repeats but may differ in a detail not shown here. Equal values may be shown once. Records with an inconclusive call do not appear. Active and inactive are the calls of the source. Rule as the data show it, unless noted: active = inhibition above about 80%; inactive = the rest.

The AC50 is the concentration giving half of the maximal activity seen. For the compound `COC(=O)C1C2CC3c4[nH]c5cc(OC)ccc5c4CCN3CC2CC(OC(=O)c2cc(OC)c(OC)c(OC)c2)C1OC` (stereo not drawn), the concentration at half-maximal activity (AC50) was 20.9 µM (active) in test [1] and 23.5 µM (active) in test [2]. Moreover, the result in test [3] was inactive.
As for `Cn1ncc2cc(-c3cnc(N)c(Cl)c3N3CCC4(CCNC4=O)CC3)ccc21`, the AC50 in test [1] is 20.9 µM (active). In addition, the compound was classed as inactive in test [2].
With `CC(C)(CNC(=O)c1cccc(-c2noc(C(F)(F)F)n2)c1)c1coc(-c2ccccc2)n1`, the half-maximal activity concentration (AC50) in test [1] was 20.9 µM (active). In test [3], the call was inactive.
In the case of `CCNCc1nc2c(N)nc3ccccc3c2n1CC(C)(C)O`, the outcome in [1], in test [2] and in [3] was inactive.
In the case of `Clc1cc2c(NC3CCCC3)nnc(-c3ccncc3)c2cc1Cl`, the AC50 in test [1] was 23.5 µM (active). Further, the outcome in [3] was inactive.
Consider `Cc1nc(-c2cccnc2)sc1C(=O)Nc1ccccc1-c1cn2c(CN3CCOCC3)csc2n1`, for which the compound was classed as inactive in test [1] and in test [3].
For the compound `C[C@H](NC(=O)c1c(N)nn2cccnc12)c1cc2cccc(C#Cc3cnn(C)c3)c2c(=O)n1-c1ccccc1`, in test [1], the half-maximal activity concentration (AC50) is 12.9 µM (active). The compound was classed as inactive in test [3].
`CC(C)(O)CNc1nc(Nc2ccnc(C(F)(F)F)c2)nc(-c2cccc(C(F)(F)F)n2)n1`: the concentration at half-maximal activity (AC50) in [1] is 14.8 µM (active). For the same compound, the result in [3] was inactive.
For `COc1cc(N2CCN(C)CC2)ccc1Nc1ncc2c(n1)N(C)c1ccccc1C(=O)N2`, in test [1], the AC50 is 20.9 µM (active). Further, the compound was classed as inactive in test [3].
Consider `COc1ccc(CNC(=O)c2cc(-c3cncc(Cl)c3)cnc2-c2ccccn2)nc1OC`, for which the result in [1], in test [2] and in test [3] was inactive.
On to `CN1CCN(C(=O)c2ccc3cc(CCNc4ncnc5ccc(C#N)cc45)ccc3c2)CC1`, for which the AC50 is 23.5 µM (active) in test [1] and 20.9 µM (active) in [2].
As for `Cc1cc(Nc2ncnc3ccc(NC4=NC(C)(C)CO4)cc23)ccc1Oc1ccn2ncnc2c1`, the AC50 in test [1] is 14.8 µM (active). Further, the compound was classed as inactive in [3].
One may read the IC50 as the point on the concentration scale where inhibition reaches its midpoint. Broadly, the inhibition is the change of the read-out against control, counted positive when it falls. For `Nc1ccc(F)cc1NC(=O)c1ccc(CNC(=O)/C=C/c2cccnc2)cc1`, the values for the half-maximal activity concentration (AC50) in test [1] and in test [2] were 5.9 µM (active) and 9.34 µM (active), respectively. The concentration for half-maximal inhibition (IC50) in test [3] was 16.6 µM (active). Besides, the inhibition was -9.27% (inactive) and 17.5% (inactive) in [4] (at 0.5 µM, stronger effect = higher value); -31.2% and 6.89% in [4] (measured here: combination with BGB IC20, at 0.005 µM); -55.6% and -31.5% in [4] (measured here: combination with BGB IC40, at 0.005 µM); -32.7% and -5.83% in test [4] (setting [19]); 16% and 62.9% in [4] (measured here: combination with cisplatin, at 0.5 µM, stronger effect = higher value); 108% and 116% in test [4] (measured here: combination with cisplatin, at 5 µM, stronger effect = higher value). For the same compound, the inhibition in test [5] (BGB combo, at 5 µM) was 80.7%; in [5] (at 0.5 µM), 12.4% (inactive) and 12.7% (inactive); in [5] (cisplatin combo, at 5 µM), 80.6% and 84.9%; in test [5] (setting [20]) it was 1.48% and 7.37%; in test [5] (setting [21]), 26.1% and 17.9%; in [5] (single agent, at 5 µM) it was 78.9% and 79.8%. In addition, the inhibition in test [6] (BGB IC20 combo, at 0.005 µM) was 6.31% and 11.4%; in [6] (BGB IC40 combo, at 0.005 µM), 6.94% and 2.58%; in [6] (BGB IC40 combo, at 0.05 µM) it was 84.2% and 81%; in test [6] (at 0.5 µM), -12.1% (inactive) and -33.8% (inactive); in [6] (cisplatin combo, at 0.05 µM), 83.9% and 80.3%; in test [6] (cisplatin combo, at 0.5 µM) it was -1.65% and -31.4%. Moreover, the inhibition in [6] (cisplatin combo, at 5 µM) was -26.1% and -13.8%; in test [6] (measured here: 5 uM single agent, at 5 µM) it was -14% and -9.96%; in test [7] (at 0.5 µM), 30% (inactive) and 36% (inactive); in test [7] (setting [19]), -28.7% and -30.1%; in [7] (setting [22]) it was 65% and 50%; in [7] (setting [23]) it was 97% and 96%. Besides, the inhibition in test [8] (at 0.5 µM) is 21% (inactive) and 24% (inactive); in test [8] (measured here: with BGB IC20, at 0.5 µM), 43.2% and 13.5%; in test [8] (measured here: with BGB IC20, at 5 µM) it was 97.2% and 95.3%; in test [8] (measured here: with cisplatin IC20, at 0.5 µM), 15.4% and 37.9%; in test [8] (measured here: with cisplatin IC20, at 5 µM) it was 97.9% and 96.5%; in test [8] (single agent, at 5 µM), 91.8% and 89.6%. In addition, the inhibition was -40.8% (inactive) and -34.5% (inactive) in test [9] (at 0.5 µM); -53.4% and -17.4% in [9] (measured here: combination with BGB at IC20, at 0.5 µM); -22.2% and -51.8% in test [9] (measured here: combination with cisplatin at IC20, at 0.5 µM); 19.9% (inactive) and 36% (inactive) in test [10] (at 0.5 µM); 24.3% and 36.2% in test [10] (measured here: combo with BGB at IC20, at 0.5 µM); 28.3% and 50.6% in test [10] (measured here: combo with cisplatin at IC20, at 0.5 µM). The inhibition was 6.29% (inactive) and 20.9% (inactive) in test [11] (at 0.5 µM); -10.5% and -21.7% in test [11] (measured here: inhibition with BGB combination, at 0.05 µM); -34.6% and -15.2% in test [11] (measured here: inhibition with cisplatin combination, at 0.05 µM); 19.4% (inactive) and 17.9% (inactive) in test [12] (at 0.5 µM); 42.4% and 41% in test [12] (setting [22]); 91.1% and 92.2% in test [12] (setting [23]). Further, the inhibition is -0.59% (inactive) and 2.18% (inactive) in [13] (at 0.5 µM); -5.08% and -6.18% in test [13] (measured here: BGB combination, at 0.5 µM); 27.2% and 23.4% in [13] (measured here: BGB combination, at 5 µM); -7.52% and 1.65% in test [13] (measured here: cisplatin combination, at 0.5 µM); 37.2% and 38.6% in test [13] (measured here: cisplatin combination, at 5 µM); 85.3% and 82.2% in test [14] (BGB combination, concentration series, at 5 µM). In addition, the inhibition in test [14] (at 0.5 µM) is 1.02% (inactive) and 1.89% (inactive); in [14] (cisplatin combination, concentration series, at 5 µM) it was 98.1% and 92.9%; in [15] it was -0.32% (inactive) and -2.77% (inactive); in [15] (measured here: combo with BGB IC20), -0.373% and -1.39%; in test [15] (measured here: combo with cisplatin IC20), -8.73% and -1.18%; in test [16] (at 0.5 µM), 39.6% (inactive) and 45% (inactive). Moreover, the inhibition in test [16] (cisplatin combination, at 0.5 µM) is 58.4% and 61.5%; in test [16] (cisplatin combination, at 5 µM) it was 87.7% and 92.4%; in [16] (measured here: BGB IC40 combination 0.05 uM, at 0.05 µM), -24% and -23.6%; in [16] (single agent, at 5 µM), 65.3% and 57.1%; in [17] (at 0.5 µM) it was 43.9% (inactive) and 41.5% (inactive); in test [17] (cisplatin combo, at 5 µM), 93.2% and 98.3%. Besides, the inhibition in test [17] (measured here: BGB IC40 combination, at 0.05 µM) was -7.17% and -21.6%; in test [17] (setting [22]), 52.2% and 77.9%; in test [17] (single agent, at 5 µM), 82.6% and 79%; in [18] (at 0.5 µM), 45.6% (inactive) and 32.9% (inactive); in [18] (setting [20]), 25.5% and 27%; in [18] (setting [21]), 54.9% and 35.9%. For the same compound, the inhibition in [18] (single agent, at 0.05 µM) is -31.6% and 15.5%; in test [18] (single agent, at 5 µM) it was 32.4% and 21.9%.
